Measurements reported in ChEMBL document CHEMBL3988442, “University of Dundee, Small-Polar-MMV Screening Library” (2021).
Where “and” joins values, the source holds several entries; their conditions need not be identical. Equal values may be shown once. Screen size: about 38,000 compounds; about 1,200 (3.2%) showed an effect of 50% or more. The median lay at about -58%. What follows is part of a selection rich in strong results, with near analogues and random picks from the rest.

Tested on: Plasmodium falciparum
Assay: Calibr Malaria Delayed Death Assay SOP
Assay type: functional, organism-based
Design: scale not given: in the data most compounds retested in dose-response had high values
Conditions: concentration 4.99e-06 (unit not given; other assays of the set use mol/L)

| SMILES | Percent Effect | Percent Effect (4.99 µM) |
| --- | --- | --- |
| CC(=O)c1cc2ncc(C(=O)NC3CC3)cc2[nH]1 | -111.2% |  |
| Fc1ccc(CN2C[C@@H]3OCCN(CCN4CCCC4)[C@@H]3C2)cc1.O=C(O)C(F)(F)F.O=C(O)C(F)(F)F.O=C(O)C(F)(F)F | -79.23% |  |
| Cc1cc(S(=O)(=O)N2CCCN3CCCC3C2)ccc1F (configuration not stated) | 67.89% |  |
| CC(C)c1nn(C)c(N(C)C)c1CNCC(O)c1ccccc1 (configuration not stated) | -60.19% |  |
| COCCN1CCC(NCc2cccc(C)c2)C1 (configuration not stated) | -16.89% |  |
| Cc1nc2c(c(NC3CCN(Cc4cccnc4)CC3)n1)CCNCC2 | -53.07% |  |
| CCOc1ccc(Br)cc1S(=O)(=O)N(CC)Cc1ccc(N(C)C)cc1 | -41.17% |  |
| Cc1cccc(CN2CC3(CCN(S(=O)(=O)C4CC4)CC3)OCC2=O)n1.O=C(O)C(F)(F)F | -75.59% |  |
| Cc1cc2nc(C(C)C)cc(N3CCC(O)CC3)n2n1 | -114.9% |  |
| O=C(Nc1cnc(Oc2ccccc2)nc1)C1CC1 | -34.92% |  |
| CCc1c(C)nc2ccccc2c1N1CCC(NC(C)=O)CC1 | 21.66% |  |
| Cc1nc(CN2CCc3cnc(C(C)C)nc3C2)oc1C | -83.71% |  |
| CCCn1nc2c(cc1=O)CN(Cc1nc(-c3ccoc3)no1)CC2 | -48.33% |  |
| Fc1cnc(N2CC3(CCN(Cc4ccsc4)C3)C2)nc1.O=C(O)C(F)(F)F | -1.441% |  |
| CCC1(CC)CC(=O)N(CC(O)c2cc(F)ccc2F)C1=O (configuration not stated) | -120% |  |
| CN1CCN(C2CCN(CCOc3ccccc3F)CC2)C1=O | -15.81% |  |
| c1ccc2c3c([nH]c2c1)CN(Cc1cc2n(n1)CCNC2)CC3 | 44.64% |  |
| CCC(O)CN1CCN(C(=O)Cc2cc(Cl)ccc2OC)CC1 (configuration not stated) | -20.59% |  |
| CCOc1ccc2ccccc2c1CNCC1CCS(=O)(=O)C1.Cl (configuration not stated) | 73.94% |  |
| CC(C)c1n[nH]c(C(=O)Nc2ccncc2)c1Br | -170.8% |  |
| Cc1nc(CN2CCCC(NCc3nc4ccccc4s3)C2)no1 (configuration not stated) | -31.98% |  |
| CNS(=O)(=O)c1cccc(C(C)NCc2ccc(C)c(C)c2)c1 (configuration not stated) | 61.29% |  |
| NC(=O)c1ccc(N2CCCCC2)c(NC(=O)c2cc(Br)ccc2Cl)c1 | -37.22% |  |
| CCCn1ncc(C(=O)N2CCN(C3CCCC3)CC2)c1C | -11.79% |  |
| O=C(CNc1cc(-n2cnnn2)ccc1F)NCc1ccccc1 | -22.04% |  |
| O=c1[nH]cccc1-c1nccc(C2(c3ccccc3Cl)CCNCC2)n1 | -5.024% |  |

| SMILES | Percent Effect | Percent Effect (4.99 µM) |
| --- | --- | --- |
| CC(C)COCCCNC(=O)c1cccnc1N1CCOCC1 | -144.5% |  |
| OCCN(CCO)Cc1ccc(Br)c2cccnc12 | -31.32% |  |
| O=C(NCC(=O)N1CCCCC1)c1sccc1C1CC1 | -52.19% |  |
| COc1ccc(C2CCN(Cc3cscn3)CC2)cc1 | -93.29% |  |
| O=C(C1CCOC1)N1CCN(Cc2cccnc2)c2ncccc2C1 (configuration not stated) | -57.83% |  |
| CCSCc1cccc(NCc2cccnc2)c1 | -120.6% |  |
| CC(C)C(C)NC(=O)CNc1cc2c(cc1Cl)NC(=O)CO2 (configuration not stated) | -65.88% |  |
| CCCN1CCCN(S(=O)(=O)c2cnc3onc(C)c3c2)CC1 | -59.23% |  |
| CC(O)CNc1nc(-c2cccnc2)nc2c1CCC2 (configuration not stated) | -47.48% |  |
| CCN1CCN(C2CCN(Cc3nnc(C4CC4)o3)CC2)C1=O | -106.8% |  |
| CCOC(=O)N1CCN(c2nc(C)ncc2CC)CC1 | -56.83% |  |
| c1cc(CN2CCCC2)ccc1CNc1cncc2nnnn12 | -34.44% |  |
| O=C(C1CCC1)N1C(CN2CCOCC2)[C@]2(O)CC[C@H]1CC2 (some centres not stated) | -122.6% |  |
| COc1ccc(NC(=O)c2cnc(N3CCN(C)CC3)nc2C)cc1 | -110.8% |  |
| Cc1cc(C)n(C2CN(CC(O)c3cc(F)ccc3F)C2)n1 (configuration not stated) | 84.13% |  |
| Cc1ccc(C(CCNCCCN(C)C)C2CCOC(C)(C)C2)cc1.O=C(O)C(=O)O (configuration not stated) | 83.16% |  |
| CN1CCCC(N(C)S(=O)(=O)c2cccc3ncccc23)C1 (configuration not stated) | 28.23% |  |
| Cc1ncsc1-c1nnc(C2CCN(Cc3ccccc3Cl)CC2)o1 | -108% |  |
| COCCC(=O)N1CCC2(CCN(Cc3ccc(C)cc3)CC2)C1.O=C(O)C(F)(F)F | -50.1% |  |
| CS(=O)(=O)NC1CCN(CCOCc2ccccc2)CC1 | 2.46% |  |
| Cn1ccnc1CN1CCCN(C(=O)c2ccc3c(c2)OCO3)CC1 | -109.5% |  |
| CCN1CCN(c2ccc(F)cc2C(C)NCc2ccnn2C)CC1 (configuration not stated) | 75.25% |  |
| Cn1cnnc1CCC(=O)N1CCCC(OCc2cccnc2)C1 (configuration not stated) | -207.3% |  |
| O=C(c1csnn1)N1CCCC(n2cncn2)C1 (configuration not stated) | -97.91% |  |
| Cc1cccc(CNC(CN2CCN(C)CC2)c2ccccc2)c1 (configuration not stated) | 83.13% |  |
| O=C(Cn1nc(C(F)(F)F)c(Br)c1C1CC1)N1CCOCC1 | -21.49% |  |

| SMILES | Percent Effect | Percent Effect (4.99 µM) |
| --- | --- | --- |
| Cc1ccc(CN2CCC3(CCN(S(=O)(=O)c4ccccc4)C3)C2)o1 (configuration not stated) | 79.54% |  |
| c1ccc(CCCn2ccnc2-c2cn(C3CCNCC3)nn2)nc1 |  | -23.72% and -17.15% |
| CO[C@H]1CCN(Cc2ccoc2)C[C@@H]1Cc1ccccc1.O=C(O)C(F)(F)F | 66.03% |  |
| O=S(=O)(NCC1CCOC1)N1CCc2ccccc2C1 (configuration not stated) | -79.01% |  |
| CCc1nc2n(n1)CC(NCc1cc(OC)c3c(c1)OCCO3)CC2 (configuration not stated) | -60.23% |  |
| Cc1[nH]c(=O)[nH]c(=O)c1CN1CCCC(CCc2ccc(F)c(F)c2)C1 (configuration not stated) | -43.91% |  |
| CN(Cc1ccccc1)c1ncccc1CNC1CN2CCC1CC2 (configuration not stated) | 62.39% |  |
| Cc1ccccc1CN1CC[C@H]2C[C@H](C(=O)N(C)C)O[C@H]2C1.O=C(O)C(F)(F)F | -65.63% |  |
| O=C(CN1CCCC(c2ccn[nH]2)C1)Nc1nc2c(s1)CCC2 (configuration not stated) | 89.1% |  |
| CC1c2ncc(CN3CCN(C)CC3)n2CCN1Cc1ccccn1.O=C(O)C(F)(F)F.O=C(O)C(F)(F)F.O=C(O)C(F)(F)F.O=C(O)C(F)(F)F (configuration not stated) | -124% |  |
| CC[C@H]1CN2CC[C@H]1C[C@@H]2CNC(=O)Nc1cccc(C(F)(F)F)c1 | -88.31% |  |
| O=C(C1CC2(CCNCC2)CN1)N1CCN(c2cccc(Cl)c2Cl)CC1 (configuration not stated) | 78.29% |  |
| O=C(O)C(F)(F)F.O=C(O)C(F)(F)F.O=C(O)C(F)(F)F.c1cnc(N2CCN(C3CCC[C@@H]4CN(CC5CC5)C[C@H]34)CC2)nc1 (some centres not stated) | 48.04% |  |
| CCCn1ncc(CN2C[C@@H]3CCCN3C[C@H]2Cc2ccccc2)c1C | 55.8% |  |
| c1coc(-c2nc3c(c(NCc4n[nH]c5c4CCC5)n2)CCNCC3)c1 | 20.11% |  |
| Cc1ccc(CNC2CC3(CCN(CCO)CC3)c3ccccc32)s1.O=C(O)C(F)(F)F.O=C(O)C(F)(F)F (configuration not stated) | 84.71% |  |
| Cc1cc(F)cc2c(N3CCC(S(N)(=O)=O)CC3)c(C#N)cnc12 | -75.95% |  |
| CN(C)CCn1c2c(ccc1=O)CCN(C(=O)c1ccoc1)CC2.O=C(O)C(F)(F)F | -90.05% |  |
| Cc1cc(C)n(CC(C)NC(=O)C2(c3ccc(F)cc3)CC2)n1 (configuration not stated) | -52.55% |  |
| O=C(C1CC=CC1)N1C[C@H]2CN(Cc3ccncc3)C(=O)[C@H]2C1.O=C(O)C(F)(F)F | -118.6% |  |
| O=C(NCc1ccco1)[C@H]1C[C@H]2OCC[C@H]2N(C(=O)c2ccnnc2)C1 | -30.68% |  |
| Cc1cc(NC(=O)CCN2CCCCC2Cn2cccn2)no1 (configuration not stated) | -23.88% |  |
| CN(C)C(=O)N1C[C@@H]2CC[C@H](C1)N(C/C=C/c1ccc(F)cc1)C2 | 56.59% |  |
| COc1cc(C2CC(=O)Nc3c2nc2n3CCCC2)ccc1O (configuration not stated) | -30.17% |  |
| CC(=O)N(Cc1noc(C2CC2)n1)C1CCN(Cc2ccccn2)C1 (configuration not stated) | -1.635% |  |
| N#Cc1c(N)nc2c(c1-c1c[nH]nc1C1CCCCC1)CNCC2 | 6.508% |  |

| SMILES | Percent Effect | Percent Effect (4.99 µM) |
| --- | --- | --- |
| Cc1nc(C2CCN(C)CC2)cc(N2CCOc3ccc(Cl)cc3C2)n1 | 69.39% |  |
| COc1ccccc1COCC(O)CN(C)Cc1cccc(Cl)c1 (configuration not stated) | -103.6% |  |
| CNS(=O)(=O)c1cccc(C(C)NCc2cccc(O)c2)c1 (configuration not stated) | 1.026% |  |
| CC(C)CC(NC(=O)c1ccn(C)c(=O)c1)c1cccs1 (configuration not stated) | -80.8% |  |
| O=C(CC1NC(N2CCc3ccccc32)=NC1=O)Nc1ccc(Cl)cc1 (configuration not stated) | -176.9% |  |
| COC[C@@]12CCO[C@@H]1CCN(C(=O)Cc1ccc(C)cc1)C2 | -64.19% |  |
| Cc1ccccc1CS(=O)(=O)CC(=O)N(C)Cc1cccc(F)c1 | -13.79% |  |
| CCOc1ccc(OCC)c(NCc2cc(C)on2)c1 | -105.8% |  |
| CN(Cc1ccco1)[C@@H]1CN(Cc2ccoc2)C[C@@H]2CCCO[C@@H]21 | 59.2% |  |
| CCN1CCC(CNCc2cc(OC)ccc2OC)C1 (configuration not stated) | 56.22% |  |
| Cc1ccc(N2CCCC(c3[nH]ncc3-c3ccccc3)C2)nn1 (configuration not stated) | 25.38% |  |
| c1cc(CNCC2CNc3ccnn3C2)cc(Cn2cccn2)c1 (configuration not stated) | -27.88% |  |
| CC1c2ncc(COc3cccnc3)n2CCN1C(=O)C1=CCCCC1.O=C(O)C(F)(F)F (configuration not stated) | -13.51% |  |
| CN1C(=O)C[C@H]2[C@H]1CCN2Cc1cccc(C#N)c1.O=C(O)C(F)(F)F | -78.57% |  |
| O=S(=O)(NCC(O)c1cccs1)c1ccccc1Cl (configuration not stated) | -35.17% |  |
| CCN(CC)C(CNCc1ccc(O)cc1)c1ccco1 (configuration not stated) | 37.38% |  |
| Cc1cnn(CCCNC(=O)NCCS(=O)(=O)Nc2ccccc2)c1 | -111.9% |  |
| CCn1nc(C)c2ccn(CC(=O)NCC3CCCO3)c(=O)c21 (configuration not stated) | -59.75% |  |
| CCCc1cc(CNC(=O)Cc2cc(C)no2)on1 | -176% |  |
| CNC(=O)NC(C)c1c(F)cccc1Cl (configuration not stated) | -107.4% |  |
| CCC(=O)N1CCC2(CC1)CC(CC(=O)NC1CC1)c1ccccc1O2 (configuration not stated) | -119.5% |  |
| O=C(NCc1cc[nH]n1)N1CCN(c2ncccn2)CC1 | -98.04% |  |
| CN1CCCc2cc(CNC(=O)c3ccncc3)ccc21 | -23.61% |  |
| Cc1cc(N(C)CCN(C)C2CCCC2)n2nc(C)cc2n1 | 53.42% |  |
